# SMN2 splice enh: SMN2 splice variant enhancement | 2.8% of 210,000 active | HEK293 SMN2-luciferase splicing reporter, luminescence, 30-36 h | Potency, µM (titrated, usually from 46.1 µM), for inactives: at the top dose activity change, positive = activation, most hits filed as activators; note: % of control where 0% means no effect; nearly all actives have a fitted effect of over 55% in size
#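 HEK293 cells carry an SMN2 […]–luciferase reporter in which exon 7 inclusion puts luciferase in frame. Cells were plated 10-12 h before compound addition, then incubated 30-36 h at 37C. ONE-Glo luminescence was read; sodium butyrate at 4.5 mM final served as control.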
# ELG1 genotox: inducers of genotoxicity in HEK293T ELG1-luciferase cells. AID 504466. 1.3% of 330,000 active. HEK293T ELG1-luciferase reporter, luminescence, 16 h. Potency, µM (series often up to 46 µM), without a hit: top-dose activity change, positive = activation, most hits filed as activators; note: % of control where 0% means no effect; nearly all actives have a fitted effect of over 60% in size
#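 Genotoxicity was scored as increased ELG1-luciferase reporter signal, measured by ONE-Glo luminescence (30 min, room temperature). Compound or vehicle exposure of the HEK293T reporter cells lasted 16 hr at 37°C.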
# NPC1 promoter act: activators of NPC1 promoter. Huh7 NPC1 promoter luciferase reporter, 24 h. 2.4% of 320,000 active. AID 485313. Potency, µM (top dose mostly 9.22 µM), without a hit: at the top dose activation, usual class: activators; note: % of control where 0% means no effect; nearly all actives have a fitted effect of over 60% in size
#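 Quantitative HTS used a cell-based reporter: Huh7 cells stably bearing the NPC1 promoter upstream of luciferase were treated with compounds for 24 h, and promoter activation was read as luminescence.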
# FLuc counter: firefly luciferase modulation, counter-screen for miR-21 project; P08659; purified FLuc, Km substrates, luminescence inhibition; 6.9% of 360,000 active; AID 588342; Potency, µM (top dose mostly 57.5 µM), for the others: top-dose activity change, negative = inhibition, usual class: inhibitors;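 note: plate controls were vehicle for no effect and reference inhibitor for full effect; nearly all actives have a fitted effect of over 55% in size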
# Target sequence (P08659 whole entry, looked up): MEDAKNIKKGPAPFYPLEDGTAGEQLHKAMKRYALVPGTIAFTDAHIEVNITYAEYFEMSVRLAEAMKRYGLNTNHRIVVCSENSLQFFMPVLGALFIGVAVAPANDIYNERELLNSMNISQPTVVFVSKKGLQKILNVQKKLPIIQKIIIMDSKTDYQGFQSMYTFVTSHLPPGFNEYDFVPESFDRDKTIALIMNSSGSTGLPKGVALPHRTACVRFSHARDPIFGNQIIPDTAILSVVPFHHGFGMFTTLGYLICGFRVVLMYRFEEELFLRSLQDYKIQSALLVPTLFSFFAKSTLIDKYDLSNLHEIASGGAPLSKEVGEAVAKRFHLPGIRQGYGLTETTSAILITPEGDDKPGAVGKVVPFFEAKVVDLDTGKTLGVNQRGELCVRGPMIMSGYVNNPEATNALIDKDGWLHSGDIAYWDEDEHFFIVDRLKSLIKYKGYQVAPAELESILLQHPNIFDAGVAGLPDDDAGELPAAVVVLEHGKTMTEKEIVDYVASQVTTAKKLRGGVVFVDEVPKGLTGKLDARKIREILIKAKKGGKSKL
#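 Purified P. pyralis luciferase (10nM final) with 10uM D-luciferin and 10uM ATP (Km levels) in 50mM Tris acetate pH 7.5, 10mM Mg acetate, 0.01% Tween-20, 0.05% BSA; qHTS 6-point titration, ~60 µM downward; luminescence read.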
# Rab9 promoter act: Rab9 promoter activation; Huh7 Rab9 promoter-luciferase reporter, luminescence, 24 h; 2.8% of 320,000 active; AID 485297; Potency, µM (doses to about 9.22 µM), for inactives: top-dose activation, negative = inhibition, actives largely listed as activators; note: % of control where 0% means no effect; nearly all actives have a fitted effect of over 60% in size
#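 Luciferase signal after 10 min detection reagent at ambient indicates Rab9 promoter upregulation; stably transfected Huh7 cells were treated 24 h with compound in DMSO at 37 °C, 5% CO2.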
# * hit, by the source's call; ? = inconclusive; . = no result shown; [ ] = remark or other dose. An excerpt weighted towards active compounds, which were near 7.4% of everything screened. Calls come from the whole dose curve; as a rule, active = well fitted curve in the direction sought with a large enough effect; inconclusive = small, poorly fitted or top-dose-only effect, or another doubt; inactive = no such curve, though single readings can be large; an effect the other way counts as inactive or inconclusive. Potency is the fitted concentration of half-maximal effect.
SMILES,SMN2 splice enh,ELG1 genotox,NPC1 promoter act,FLuc counter,Rab9 promoter act
COc1cccc(-c2cc3nc(-c4ccccc4)cc(=O)n3[nH]2)c1,.,?,-11%,12µM*,0%
COc1cc(-c2nc3ccccc3s2)ccc1O,?,?,6%,8.5µM*,?
Nc1ccc(C(=O)Nc2cccc(N)c2)cc1,.,17%,?,21µM*,?
Cc1cc(C)nc(SC2=CS(=O)(=O)c3ccccc32)n1,?,-44%,-8%,-12%,-5%
O=C(Nc1cc2c(cc1Cl)OCCCO2)c1ccco1,14µM*,?,3.5µM*,11µM*,3.5µM*
O=C(NCCNC(=O)c1ccc(Cl)cc1Cl)c1ccco1,.,0%,0%,-7%,6%
CS(=O)(=O)c1ccc(C(=O)OCC(=O)c2ccc(Cl)s2)cc1,.,-3%,-3%,1%,3%
O=C(Nc1nsc(-c2ccccc2)n1)c1cccs1,3.2µM*,0.58µM*,1.6µM*,4.3µM*,1.1µM*
COc1ccc(O)c(/C=N/NC(=O)c2cccc(N3CCCC3=O)c2)c1,.,13%,-39%,11µM*,-8%
O=C(Nc1ccc(OC(F)(F)F)cc1)Nc1cccnc1,.,6%,?,7.6µM*,?
Cc1ccc(Oc2ccc(C(=O)NCc3ccncc3)cc2)cc1,-83%,5%,-28%,-13%,-20%
CCCCCc1ccc(-c2nnc(N)s2)cc1,.,?,23%,21µM*,?
Cc1cc(/C(N)=N/OC(=O)Nc2ccc(Cl)cc2)no1,.,?,10%,19µM*,?
C[C@H](CO)N1C[C@H](C)[C@@H](CN(C)S(=O)(=O)c2ccccc2)Oc2c(NC(=O)Nc3ccc4c(c3)OCO4)cccc2C1=O,.,-2%,.,.,.
Cc1ccc(C(=O)Cn2cnc3ccccc3c2=O)cc1,11µM*,?,?,21µM*,2.5µM*
COc1ccc(C)cc1NC(=O)C1CCN(S(=O)(=O)c2ccc3c(c2)C(C)(C)C(=O)N3C)CC1,.,2%,-4%,0%,-5%
CCN1CCN(S(=O)(=O)c2ccc(Cl)c(C(=O)NCCc3ccccc3)c2)CC1,.,16µM*,?,?,?
COc1ccc(C(=O)c2sc(Nc3ccccc3)nc2N)cc1,.,2%,8%,-18%,19%
O=C(COC(=O)c1cccs1)c1ccccc1,14%,14%,?,0.85µM*,4µM*
CCN(C[C@H]1N[C@@](Cc2ccccc2)(C(=O)OC)[C@H]2C(=O)N(C)C(=O)[C@@H]12)C(=O)COC,.,2%,.,.,.
CCOC(=O)c1ccc(NC(=O)CSc2ccc(-c3ccccn3)nn2)cc1,.,?,-2%,11µM*,-2%
O=C(CSc1nc2ccccc2o1)Nc1nc(-c2ccccc2)cs1,?,?,15%,21µM*,2%
COc1ccc(CNc2nc3ccccc3n2C(C)C)c(O)c1,.,-6%,-5%,?,4%
CCc1nnc(NC(=O)c2nc(Cl)ccc2Cl)s1,.,5%,1%,3%,7%
N#C/C(=C/c1ccc(N2CCOCC2)o1)C(=O)Nc1ccccc1,14µM*,?,2µM*,2.7µM*,2µM*
SMILES,SMN2 splice enh,ELG1 genotox,NPC1 promoter act,FLuc counter,Rab9 promoter act
O=c1oc2ccccc2nc1/C=C(O)/C=C\c1ccccc1,5%,-6%,10%,-17%,0%
O=C(O)c1cccc(NC(=O)c2cn(-c3ccccc3)nc2-c2cc3ccccc3o2)c1,21%,9%,3%,4.3µM*,9%
Cc1ccc(-c2n[nH]c(=S)n2/N=C/c2ccncc2)cc1,-19%,-12%,0%,-13%,9%
C=CCNC(=O)c1ccc(-c2nc(-c3ccc(Cl)c(Cl)c3)cs2)cc1,-7%,2%,-4%,1%,1%
COc1ccc(C2C(=O)N(C3CCCCCC3)CC(=O)N2Cc2ccc(C)cc2)cc1OC (stereo not drawn),.,.,.,6%,.
CCCC(=O)Nc1ccc(-c2nc3cc(C)ccc3o2)cc1,1.3µM*,?,0.5µM*,0.54µM*,0.5µM*
O=C(O)c1c(NC(=O)c2cccc3ccccc23)sc2c1CCC2,4%,-19%,9%,?,-5%[1.84 µM]
Cc1onc(-c2c(F)cccc2Cl)c1C(=O)Nc1sc2c(c1C(N)=O)CCC2,10%,-11%,-8%,-2%,-6%
Fc1ccccc1CSc1nnc(-c2ccccc2)o1,35µM*,8.2µM*,2.5µM*,4.8µM*,3.2µM*
CCn1cc(CN2CCCC(C(=O)Nc3ccc(-c4nc5ccccc5[nH]4)cc3)C2)c(C)n1 (stereo not drawn),.,-5%,12%,?,25%
CSc1ccc(/C=C/c2nc3ccccc3n2S(=O)(=O)c2ccc(Br)cc2)cc1,0.5µM*,.,.,0.043µM*,.
O=C(CSCc1nc2ccccc2[nH]1)Nc1ccccc1,.,-5%,0%,0%,5%
COC(=O)c1ccc(Cn2c(=O)cc(C(F)(F)F)c3c(C)nn(C)c32)cc1,.,.,.,-1%,.
CSc1ccc(/C=N/Nc2ccc(Cl)c(C(=O)O)c2)cc1,1.8µM*,?,0.1µM*,0.54µM*,?
O=C(N/N=C/c1ccccc1C(F)(F)F)c1ccc(O)cc1,28%,?,?,11µM*,?
O=C(CCCOc1ccc(Cl)cc1)N1CCCCC1,.,21µM*,27%,-26%,3.5µM*

# Screening data: PubChem, National Center for Advancing Translational Sciences (NCATS)
